# Screens deposited in PubChem BioAssay by National Center for Advancing Translational Sciences (NCATS).
# KB-3-1 cytotox = kills parental KB-3-1 adenocarcinoma cells; KB-3-1 viability, CellTiter-Glo ATP luminescence, 72 h; Potency, µM (doses to about 46.1 µM), actives largely listed as cytotoxic; 400,000 compounds, 1.4% hits; note: nearly all actives have a fitted effect of over 60% in size
#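 Parental KB-3-1 adenocarcinoma cells in phenol-red-free DMEM with 10% FBS were pin-treated with compounds at several concentrations, incubated 72 h at 37 °C, and viability read by CellTiter-Glo luminescence; concentration-effect curves were fitted after normalization.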
# SW480 rerep = induces DNA re-replication in SW480 colon adenocarcinoma cells; Potency, µM (doses to about 46.1 µM), most hits filed as activators; SW480 DNA re-replication, Hoechst DNA content imaging, 48 h; 340,000 compounds, 1.8% hits; note: nearly all actives have a fitted effect of over 55% in size
#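 Image-based read-out: total Hoechst fluorescence of nuclei (405 nm excitation, 500-530 nm emission), with hits raising the fraction of high-intensity nuclei. SW480 colon cells incubated 48 hr with compounds at 37 C.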
# MCF10A rerep = induces DNA re-replication in MCF 10a normal breast cells. MCF 10A DNA re-replication, Hoechst nuclear intensity, 48 h. Potency, µM (series often up to 46.1 µM), hits mostly activators. 350,000 compounds, 2.9% hits; note: nearly all actives have a fitted effect of over 50% in size
# PINK1 expr mod = changes PINK1 expression; Potency, µM (highest dose often 76.6 µM), hits mostly activators; PINK1 immunofluorescence, high-content cytometry, 24 h; 410,000 compounds, 0.2% hits; active = well fitted activation curve with a large enough effect; inconclusive = small, poorly fitted or top-dose-only effect; cell line not stated here; note: nearly all actives have a fitted effect of over 65% in size
#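 PINK1 protein, normally rapidly degraded, was detected by immunofluorescence after 24 hour compound treatment of a stable cell line. Titration data (5 concentrations) came from laser-scanning cytometry, with CCCP-treated wells as controls.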
# KB-V1 cytotox = kills drug-selected multidrug resistant KB-V1 cells. KB-V1 MDR cells viability, CellTiter-Glo, 72 h. Potency, µM (highest dose often 46.1 µM), actives largely listed as cytotoxic. 400,000 compounds, 3.4% hits. AID 1347076; note: nearly all actives have a fitted effect of over 60% in size
#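 In this primary screen, KB-V1 cells overexpressing P-gp are incubated with library compounds (lowest to highest concentration) for 72 h at 37 degrees C before a luminescent ATP viability read.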
# A number is an active result; . = inactive; ? = inconclusive; / = no result shown. Sampled rows, rich in hits. Any-hit rate of the full collection: about 6.7%. Unless noted, calls come from the whole dose curve; as a rule, active = well fitted curve in the direction sought with a large enough effect; inconclusive = small, poorly fitted or top-dose-only effect, or another doubt; inactive = no such curve, though single readings can be large; an effect the other way counts as inactive or inconclusive.
SMILES,KB-3-1 cytotox,SW480 rerep,MCF10A rerep,PINK1 expr mod,KB-V1 cytotox
O=C(COc1cccc(NC(=O)c2cccs2)c1)c1ccc(F)cc1,.,.,?,.,7.31µM
CSCC[C@H](NC(=O)c1cccc([N+](=O)[O-])c1C)c1nc2ccccc2[nH]1,.,.,.,.,16.4µM
COc1c(C)cc(C(O)c2ncc(-c3ccccc3C(F)(F)F)[nH]2)cc1C (configuration not stated),.,/,/,.,18µM
Cc1[nH]c2ccccc2c1C1=NNC(=Nc2ccc(F)cc2)SC1,?,?,20.6µM,?,.
Cc1ccccc1C(=O)Nc1nnc(CC(=O)N/N=C/c2cn(Cc3ccccc3)c3ccccc23)s1,?,20.6µM,6.51µM,?,.
S=c1[nH]c(-c2ccccc2)cn1/N=C/c1ccccc1Br,.,.,.,.,.
COc1cccc(C2CC(=O)Nc3cc(C)c(C)cc32)c1 (configuration not stated),?,/,/,.,20.6µM
BrC(=C\c1ccccc1)/C=N/N1CCN(c2ccccn2)CC1,.,?,21µM,.,?
CC(Sc1nnc(-c2cccs2)n1-c1ccccc1)C(=O)NCc1ccc2c(c1)OCO2 (configuration not stated),.,.,.,.,8.2µM
C/C(=N/NC(=O)c1cccs1)c1ccc(N2CCOCC2)cc1,.,0.52µM,.,.,.
CC(OC(=O)c1ccc(-c2ccc(O)cc2)cc1)C(=O)NC1CCCCC1C (configuration not stated),?,.,.,.,16.4µM
Cc1cc(C2=NNC(=Nc3ccccc3)SC2)c(C)n1C,.,.,.,.,.
Cc1cccc(N2CCN(c3nc4ccccc4n4cnnc34)CC2)c1C,.,.,?,.,.
CCCN(CCC)C(=O)Cn1c(=O)n(CCCCCC(=O)NCc2ccc3c(c2)OCO3)c(=O)c2sccc21,/,/,/,.,/
COc1ccc(-c2nn3c(-c4ccccc4)nnc3s2)cc1,?,.,?,.,?
CN(CC1CCCN(CCc2ccc(Cl)cc2)C1)C(=O)c1ccoc1 (configuration not stated),.,.,.,.,?
CC(=O)NC(c1cccc(F)c1)c1nc(-c2cnc3ccccc3c2)cs1 (configuration not stated),.,/,/,.,.
CCC(C)NC(=O)Cn1c(=O)n(Cc2ccc(C(=O)NCCCOC)cc2)c(=O)c2ccccc21 (configuration not stated),.,/,/,.,.
Cn1c(=O)c2c(nc(NCc3ccccc3)n2CCCc2ccccc2)n(C)c1=O,?,.,?,.,2.9µM
Cc1ccc(C)c(N2CCN(C(=O)CCCOc3cc(=O)n(C)c4ccccc34)CC2)c1,?,?,?,.,8.2µM
N#C/C(=C\c1ccc(Cl)cc1)c1nc2ccccc2o1,.,?,?,.,.
Cc1[nH]nc2c1-c1nc3ccccc3nc1C(C)(C)C2,?,?,?,.,18.4µM
Cc1cc(-c2nc3ccccc3s2)ccc1N,?,?,20.6µM,.,18.4µM
CC1(C)CC(C(=O)N2CCOc3ccc(CN4CCC(Oc5cccnc5)CC4)cc3C2)CCO1 (configuration not stated),/,/,/,.,/
O=C(OCc1ccccc1)N1CCC2CC1c1ccc(/C=C/CCCCl)cc12 (configuration not stated),.,/,/,.,.
SMILES,KB-3-1 cytotox,SW480 rerep,MCF10A rerep,PINK1 expr mod,KB-V1 cytotox
CCCC(=O)NC(=S)Nc1cccc2c(O)cccc12,.,?,.,.,.
CC1(C)C2([N+](=O)[O-])CN3CC1([N+](=O)[O-])CN(C2)C3C(O)C(O)C(O)CO (configuration not stated),.,10µM,.,.,.
COc1ccc(C2Nc3cc(OC)ccc3-n3cccc32)cc1 (configuration not stated),.,20.6µM,16.4µM,.,?
COc1ccc(OCC(=O)NNC(=O)C(=O)Nc2ccccc2)cc1,.,.,.,.,.
Cc1cccc(-c2ccc3ncnc(NCc4cccs4)c3c2)c1,13µM,.,.,?,.
CCN(C(=O)COC(=O)C1CCN(S(=O)(=O)c2ccc(C)c(C)c2)CC1)C1CCCCC1,.,.,?,.,.
COc1ccc(CCNC(=O)c2cc(-c3ccccc3OC)on2)cc1OC,.,.,.,.,?
O=C(CN(Cc1ccccc1)C(=O)c1cc2c(s1)CCC2)NCc1cccs1,?,.,.,.,2.91µM
NC(=O)Nc1cc(Cl)ccc1Cl,.,.,.,.,.
CCn1c(Cn2nnc(-c3ccccc3)n2)nnc1SCc1ccc(Cl)c(Cl)c1,?,.,?,.,23.1µM
Cc1ccc(CCNC(=O)C2CCCN(S(C)(=O)=O)C2)cc1 (configuration not stated),.,.,.,.,.
COc1cccc(C(=O)Nc2ccccc2NC(=O)c2cccc(OC)c2)c1,.,.,?,.,?
CCCn1nc(NC(=O)COC)c2cc3cccc(C)c3nc21,.,.,.,.,.
O=c1[nH]c2cc3c(cc2cc1C(c1nnnn1C1CCCC1)N1CCCc2ccccc21)OCCO3 (configuration not stated),.,.,.,.,.
CN(C)c1ccc(-c2cncnc2Nc2ccc(F)cc2)cc1,/,/,/,.,/
CCOC(=O)Nc1nc2ccc(Cn3cccc3)cc2[nH]1,0.58µM,1.3µM,3.3µM,.,1.2µM
COc1ccccc1C(=O)NC(=O)COC(=O)c1cnccn1,.,/,/,.,.
Cc1ccc(NC(=O)COc2ccccc2C(=O)Nc2ccccc2)cc1Cl,.,.,.,.,.
CCOc1ccc(/C=C/C(=O)NCCc2ccc(OC)c(OC)c2)cc1,.,.,.,.,16.4µM
Cc1ccccc1-c1ccc(CN2CCc3nnc(CNC(=O)c4ccccn4)n3CC2)cc1,/,/,/,.,/
CCC(CC)CC1CN2CCc3cc(OC)c(OC)cc3C2CC1(O)CC (configuration not stated),?,/,/,.,.
COc1ccc(S(=O)(=O)N2CCCCCC2)cc1C(=O)NCc1ccco1,.,.,.,.,.
Cc1ccc(-n2c(C)cc(/C=C3/SC(=O)N(CC(=O)N4CCOCC4)C3=O)c2C)nc1,.,18.4µM,.,.,.
COC(=O)CCCCCN1C(=O)/C(=C\c2ccncc2)SC1=S,.,.,26µM,.,.
Cc1ccc(NC(=O)Cc2nn(C)c(=O)c3ccccc23)cc1F,7.3µM,.,.,.,2.1µM
COc1ccc2c(c1OC)C(=O)N(c1cccc(C(F)(F)F)c1)C2,.,.,.,3.2µM,.
O=P(OC1CCCCC1)(OC1CCCCC1)C(O)c1cccnc1 (configuration not stated),?,.,.,.,.
Cc1ccc(C(=O)N/N=C/c2cn(Cc3ccccc3)c3ccccc23)cn1,16.4µM,?,?,.,?
